Several values for one entry are separate records, joined by “and”; a condition that tells them apart may be missing. Identical values can stand only once. The campaign covered roughly 5,500 compounds. About 2,000 (36%) were called active. Inconclusive results (about 18%) are left out. Cut-off read from the data, not from the text of the source: active = normalized growth mostly below about 0.91 (no sharp cut-off); inconclusive = no clear call, values can overlap the other calls; inactive = mostly above about 0.92. The list shows a part of the results.
Assay: chemical genetic growth profiling, strain panel (AID 1159580);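 note: tested at 20 µM; growth read once vehicle control cultures reached saturation at 30 °C; 1 = growth at the plate median or of vehicle wells; lower values mean less growth of the strain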
Conditions: S. cerevisiae deletion strains, growth OD

Measured: normalized growth

CCC(=O)c1c(O)cc(O)cc1O
inactive: locus YAL013W, strain DEP1, stronger effect = lower value 1.01 | locus YAL021C, strain ccr4, stronger effect = lower value 0.953 | locus YAL026C, strain drs2, stronger effect = lower value 0.975 | locus YAL030W, strain snc1, stronger effect = lower value 0.983 | locus YBL061C, strain skt5, stronger effect = lower value 0.98 | locus YBR009C, strain hhf1, stronger effect = lower value 1.03 | locus YBR021W, strain FUR4, stronger effect = lower value 1.03 | locus YBR023C, strain chs3, stronger effect = lower value 0.994 | locus YBR171W, strain sec66, stronger effect = lower value 0.979 | locus YBR229C, strain ROT2, stronger effect = lower value 0.994 | locus YBR231C, strain swc5, stronger effect = lower value 0.987 | locus YBR279W, strain paf1, stronger effect = lower value 0.992 | locus YCL011C, strain gbp2, stronger effect = lower value 0.989 | locus YCL016C, strain dcc1, stronger effect = lower value 0.974 | locus YCL029C, strain bik1, stronger effect = lower value 0.982 | locus YCL069W, strain vba3, stronger effect = lower value 0.992 | locus YCR088W, strain abp1, stronger effect = lower value 0.991 | locus YDL005C, strain med2, stronger effect = lower value 0.977 | locus YDL035C, strain GPR1, stronger effect = lower value 1.01 | locus YDL040C, strain nat1, stronger effect = lower value 0.99 | locus YDL074C, strain BRE1, stronger effect = lower value 1 | locus YDL101C, strain DUN1, stronger effect = lower value 1.01 | locus YDL134C, strain PPH21, stronger effect = lower value 1.01 | locus YDL185W, strain tfp1, stronger effect = lower value 0.972 | locus YDL192W, strain arf1, stronger effect = lower value 0.981 | locus YDR001C, strain nth1, stronger effect = lower value 0.987 | locus YDR069C, strain doa4, stronger effect = lower value 0.983 | locus YDR101C, strain arx1, stronger effect = lower value 0.975 | locus YDR137W, strain rgp1, stronger effect = lower value 0.968 | locus YDR150W, strain NUM1, stronger effect = lower value 1 | locus YDR159W, strain sac3, stronger effect = lower value 0.995 | locus YDR162C, strain NBP2, stronger effect = lower value 1 | locus YDR195W, strain ref2 0.955 | locus YDR297W, strain sur2, stronger effect = lower value 0.982 | locus YDR318W, strain mcm21, stronger effect = lower value 0.977 | locus YDR334W, strain swr1, stronger effect = lower value 0.979 | locus YDR335W, strain msn5, stronger effect = lower value 0.986 | locus YDR388W, stronger effect = lower value 0.981 | locus YDR392W, strain spt3, stronger effect = lower value 0.968 | locus YDR502C, strain sam2, stronger effect = lower value 0.979 | locus YEL003W, strain gim4, stronger effect = lower value 0.99 | locus YEL037C, strain rad23, stronger effect = lower value 0.982 | locus YEL061C, strain CIN8 (second series), stronger effect = lower value 0.992 | locus YEL061C, strain CIN8, stronger effect = lower value 1 | locus YER015W, strain faa2, stronger effect = lower value 0.991 | locus YER016W, strain bim1, stronger effect = lower value 0.968 | locus YER110C, stronger effect = lower value 0.979 | locus YER111C, strain swi4, stronger effect = lower value 1 | locus YER155C, strain BEM2 (second series), stronger effect = lower value 0.983 | locus YER155C, strain BEM2, stronger effect = lower value 0.989 | locus YER167W, strain BCK2, stronger effect = lower value 1.01 | locus YFR010W, strain ubp6, stronger effect = lower value 0.998 | locus YGL078C, strain dbp3, stronger effect = lower value 0.975 | locus YGL086W, strain mad1, stronger effect = lower value 0.995 | locus YGL167C, strain pmr1, stronger effect = lower value 0.974 | locus YGL173C, strain kem1, stronger effect = lower value 1.01 | locus YGL227W, strain vid30, stronger effect = lower value 0.993 | locus YGL240W, strain doc1, stronger effect = lower value 1 | locus YGL248W, strain PDE1, stronger effect = lower value 1.01 | locus YGL253W, strain hxk2, stronger effect = lower value 0.986 | locus YGR078C, strain PAC10, stronger effect = lower value 1.01 | locus YGR135W, strain pre9, stronger effect = lower value 0.985 | locus YGR229C, strain SMI1, stronger effect = lower value 0.992 | locus YGR252W, strain gcn5, stronger effect = lower value 0.921 | locus YHR013C, strain ard1, stronger effect = lower value 0.938 | locus YHR027C, strain rpn1, stronger effect = lower value 1.01 | locus YHR030C, strain SLT2, stronger effect = lower value 1.01 | locus YHR079C, strain IRE1 (second series), stronger effect = lower value 0.978 | locus YHR079C, strain IRE1, stronger effect = lower value 1.03 | locus YHR094C, strain hxt1, stronger effect = lower value 0.983 | locus YHR129C, strain ARP1, stronger effect = lower value 0.999 | locus YHR142W, strain chs7, stronger effect = lower value 0.989 | locus YHR200W, strain rpn10, stronger effect = lower value 0.972 | locus YIL066C, strain RNR3, stronger effect = lower value 1.01 | locus YIL073C, strain SPO22, stronger effect = lower value 1.07 | locus YIL125W, strain kgd1, stronger effect = lower value 0.984 | locus YIR030C, strain dcg1, stronger effect = lower value 0.979 | locus YJL092W, strain hpr5, stronger effect = lower value 0.987 | locus YJL095W, strain BCK1 (second series), stronger effect = lower value 0.995 | locus YJL095W, strain BCK1, stronger effect = lower value 1 and 1.02 | locus YJL115W, strain asf1, stronger effect = lower value 0.996 | locus YJL129C, strain trk1, stronger effect = lower value 0.996 | locus YJL134W, strain LCB3, stronger effect = lower value 0.999 | locus YJL154C, strain vps35, stronger effect = lower value 0.975 | locus YJL164C, strain tpk1, stronger effect = lower value 0.993 | locus YJL166W, strain qcr8, stronger effect = lower value 0.991 | locus YJL168C, strain set2, stronger effect = lower value 0.979 | locus YJL187C, strain SWE1 (second series), stronger effect = lower value 1.01 | locus YJR043C, strain POL32, stronger effect = lower value 1.01 | locus YJR066W, strain TOR1, stronger effect = lower value 0.97 | locus YJR075W, strain HOC1, stronger effect = lower value 1.01
